Test results as given in PubChem BioAssay (NCATS).
Records with an inconclusive call do not appear. Where a call stands in place of a potency, no number is given. Calls of active or inactive are those of the source. Calls follow the shape of the dose curve; as a rule, active = well fitted cell-killing curve with a large enough effect; inconclusive = small, poorly fitted or top-dose-only effect, or effect the other way; inactive = no such curve, though single readings can be large or run the other way.

How the values were obtained:
[1] = Quantitative High-Throughput drug screen in 47 multiple myeloma cell lines against the NCATS MIPE library collection: OPM2_DSMZ cell viability assay (AID 1919872); also: nearly all actives have a fitted effect of over 30% in size
How it was run: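 Relative luminescence from CellTiter-Glo served as the viability signal, referenced to DMSO-treated (100%) and cell-free medium (0%) controls. Treatment lasted 48 hours at 37C with 500 cells per well.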

[2] = Quantitative High-Throughput drug screen in 47 multiple myeloma cell lines against the NCATS MIPE library collection: KMS11_JCRBsus cell viability assay (AID 1919873); also: nearly all actives have a fitted effect of over 50% in size
How it was run: (§1)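 Cells were exposed to library compounds for 48 hours, after which ATP was measured by CellTiter-Glo. Signal was taken as median relative luminescence units.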

[3] = Quantitative High-Throughput drug screen in 47 multiple myeloma cell lines against the NCATS MIPE library collection: KMS28BM_JCRB cell viability assay (AID 1919874); also: nearly all actives have a fitted effect of over 35% in size
How it was run: as §1
Potency is read from the fitted curve at half-maximal effect.

| SMILES | Potency [1] | Potency [2] | Potency [3] |
| --- | --- | --- | --- |
| Cc1ccc(Nc2cc(-c3cccc(N4C(=O)c5ccccc5C4=O)c3)ncn2)cc1NS(C)(=O)=O | 26.4 µM (active) | 20.9 µM (active) |  |
| COc1cc2ncnc(Nc3ccc(F)c(Cl)c3)c2cc1OCCCN1CCOCC1 | 54 µM (active) | 21.5 µM (active) |  |
| COc1ccc(C2Sc3ccccc3N(CCN(C)C)C(=O)C2OC(C)=O)cc1 (centres undefined) | inactive | inactive | inactive |
| Cc1c(O)cccc1C(=O)N[C@@H](CSc1ccccc1)[C@H](O)CN1C[C@H]2CCCC[C@@H]2C[C@@H]1C(=O)NC(C)(C)C | 26.4 µM (active) | 18.7 µM (active) | 20.9 µM (active) |
| COc1ccc(-c2nc(N3CCOCC3)c3sc(CN(C)c4ncc(C(=O)NO)cn4)cc3n2)cn1 | 0.0021 µM (active) | inactive | inactive |
| CC(C)C[C@H](CC(=O)O)C(=O)N[C@@H](Cc1c[nH]c2ccccc12)C(=O)N[C@@H](C)c1ccccc1 | inactive | inactive |  |
| COCCOC(=O)C1=C(C)NC2=C(C(=O)CC(c3ccccc3OC)C2)C1c1cccc(O)c1 (centres undefined) | 16.6 µM (active) | 5.26 µM (active) |  |
| NC(=O)c1cccc2[nH]c(-c3ccc([C@H]4CCCN4)cc3F)nc12 | inactive | inactive | inactive |
| CC(C)(C)COc1ccc(-n2cc(C(=O)O)cn2)cc1C#N | inactive | inactive |  |
| COc1ccc2c3c1OC1C[C@@H](O)C=C[C@@]31CCN(C)C2 (some centres undefined) | inactive | inactive |  |
| Nc1nc(F)nc2c1ncn2[C@@H]1O[C@H](COP(=O)(O)O)[C@@H](O)[C@H]1O | inactive | inactive |  |
| Cc1ccc(/C=N/NC(=O)c2ccccc2Oc2ccccc2)o1 | 20.9 µM (active) | 9.35 µM (active) |  |
| COc1cccc(-c2cc(=O)c3ccccc3o2)c1N | inactive | inactive |  |
| c1ccc2c(Cc3c[nH]c4ccccc34)c[nH]c2c1 | 26.4 µM (active) | 23.5 µM (active) | 18.7 µM (active) |
| CN(C)CCC=C1c2ccccc2COc2ccc(CC(=O)O)cc21 | inactive | inactive | inactive |
| N#CC(=C(N)Sc1ccccc1N)C(C#N)=C(N)Sc1ccccc1N | inactive | 8.33 µM (active) |  |
| C[C@H](NC(=O)c1sccc1OCc1ccc(Cl)cc1)c1ccccc1 | 18.7 µM (active) | 7.43 µM (active) |  |
| Nc1ncnc2c1ncn2[C@@H]1O[C@H](CO)C[C@@H]1O | inactive | 37.2 µM (active) |  |
| CC=CC(=O)N(CC)c1ccccc1C | inactive | inactive | inactive |
| CC(C)(C)c1cc(C(=O)O)c(NC(=O)Nc2ccc3[nH]ncc3c2)s1 | inactive | inactive |  |
| Cc1ccc(C(C)(O)c2nc3ccccc3s2)c(C)c1 (centres undefined) | inactive | inactive |  |
| CN1CCN(CCOc2cc(OC3CCOCC3)c3c(Nc4c(Cl)ccc5c4OCO5)ncnc3c2)CC1 | inactive | 23.5 µM (active) |  |

| SMILES | Potency [1] | Potency [2] | Potency [3] |
| --- | --- | --- | --- |
| CC(C)C(C)C=CC(C)C1CCC2C3=CC=C4CC(O)CCC4(C)C3CCC21C (centres undefined) | inactive | inactive |  |
| COc1ccc2cc(-c3nc(-c4ccc(S(C)=O)cc4)[nH]c3-c3ccncc3)ccc2c1 (centres undefined) | inactive | 23.5 µM (active) |  |
| CO[C@H]1C(=O)[C@]2(C)[C@@H](OC)C[C@H]3OC[C@@]3(OC(C)=O)[C@H]2[C@H](OC(=O)c2ccccc2)[C@]2(O)C[C@H](OC(=O)[C@H](O)[C@@H](NC(=O)OC(C)(C)C)c3ccccc3)C(C)=C1C2(C)C | inactive | inactive | inactive |
| CO[C@H]1C[C@@H]2CC[C@@H](C)[C@@](O)(O2)C(=O)C(=O)N2CCCC[C@@H]2C(=O)O[C@H]([C@H](C)C[C@@H]2CC[C@H](OP(C)(C)=O)[C@H](OC)C2)CC(=O)[C@H](C)C=C(C)[C@@H](O)[C@@H](OC)C(=O)[C@H](C)C[C@H](C)C=CC=CC=C1C | inactive | inactive | inactive |
| CN1[C@@H]2CCC[C@@H]1CC(NC(=O)c1nn(C)c3ccccc13)C2 (some centres undefined) | inactive | inactive | inactive |
| COc1ccc2cccc(CCNC(C)=O)c2c1 | inactive | inactive | inactive |
| NC1CCC(Nc2nc(Nc3ccc(C(=O)N4CCCCC4)cc3)c3ncn(-c4cccc(F)c4)c3n2)CC1 (centres undefined) | inactive | inactive | inactive |
| O=c1c(-c2ccc(O)cc2)coc2cc(O)ccc12 | inactive | inactive | inactive |
| C=C1C(=O)[C@@]23C(CC[C@@H]1[C@H]2O)[C@@]12CO[C@]3(O)[C@@H](O)[C@@H]1C(C)(C)CC[C@@H]2O (some centres undefined) | 7.43 µM (active) | 2.96 µM (active) | 2.35 µM (active) |
| O=C(CCCCCCC(=O)Nc1ccccc1)NO | 4.69 µM (active) | 2.64 µM (active) | 2.09 µM (active) |
| O=C(OCC#CCSc1nnc(-c2cccc3ccccc23)o1)c1cc2ccccc2s1 | inactive | inactive | 3.32 µM (active) |
| O=C(O)c1ccc(-c2c[nH]c3ncc(-c4ccccc4)cc23)cc1C1CCCC1 | inactive | inactive | inactive |
| CC(C)OC(=O)CCCC=CC[C@@H]1[C@H](C=C[C@@H](O)COc2cccc(C(F)(F)F)c2)[C@H](O)C[C@@H]1O | 23.5 µM (active) | 16.6 µM (active) | 18.7 µM (active) |
| Clc1ccc(-c2nc3sccn3c2C=NOCc2ccc(Cl)c(Cl)c2)cc1 | inactive | inactive | inactive |
| CCOC(=O)O[C@]1(C(=O)OCCl)CC[C@@H]2[C@H]3CCC4=CC(=O)C=C[C@]4(C)[C@@H]3[C@@H](O)C[C@@]21C | inactive | 0.264 µM (active) | inactive |
| O=C1C(Cl)=C(NCCN2CCOCC2)C(=O)c2ncccc21 | 7.43 µM (active) | 1.87 µM (active) | 3.32 µM (active) |
| COc1cc2ncnc(-n3nc(-c4ccccn4)nc3N)c2cc1OC | inactive | inactive | inactive |
| CC(C)(C)OC(=O)N[C@H]1CCCCCC=C[C@@H]2C[C@@]2(C(=O)NS(=O)(=O)C2CC2)NC(=O)[C@@H]2C[C@@H](OC(=O)N3Cc4cccc(F)c4C3)CN2C1=O | inactive | inactive | inactive |
| Cc1nc(N)sc1-c1ccnc(Nc2ccc(N3CCOCC3)cc2)n1 | 11.8 µM (active) | 7.43 µM (active) | 16.6 µM (active) |
| C=C1C(=O)OC2C=C(C)CCC=C(C)CCC12 (centres undefined) | 20.9 µM (active) | 20.9 µM (active) | 18.7 µM (active) |
| CO[C@H]1C=CC=C(C)C(=O)NC2=CC(=O)C(NCCN(C)C)=C(C[C@@H](C)C[C@H](OC)[C@@H](O)[C@@H](C)C=C(C)[C@@H]1OC(N)=O)C2=O | 0.0743 µM (active) | 0.0093 µM (active) | 0.166 µM (active) |
| O=C(Nc1c(Cl)cncc1Cl)c1ccc(OC(F)F)c(OCC2CC2)c1 | inactive | inactive | inactive |

| SMILES | Potency [1] | Potency [2] | Potency [3] |
| --- | --- | --- | --- |
| CCCCCN(C)CCC(O)(P(=O)(O)O)P(=O)(O)O | inactive | inactive | inactive |
| COc1ccc(Cc2nccc3cc(OC)c(OC)cc23)cc1OC | 11.8 µM (active) | 18.7 µM (active) | 20.9 µM (active) |
| O=C1C[C@@H](c2ccc(O)cc2)Oc2cc(O)cc(O)c21 | inactive | inactive | inactive |
| O=C1c2ccccc2-[n+]2ccc3c([nH]c4ccccc43)c21 | 2.64 µM (active) | 1.05 µM (active) | 1.32 µM (active) |
| CC(=NNC(=S)N1CCC1)c1ccccn1 | 0.0074 µM (active) | 0.0033 µM (active) | 0.0083 µM (active) |
| Cc1nnc(C(C)C)n1C1C[C@H]2CC[C@@H](C1)N2CC[C@H](NC(=O)C1CCC(F)(F)CC1)c1ccccc1 (some centres undefined) | inactive | inactive | inactive |
| CC(=Cc1ccccc1)C=C1SC(=S)N(CC(=O)O)C1=O | inactive | inactive | inactive |
| O=C1NC(=O)C(=Cc2ccc(-c3ccc(F)cc3)o2)S1 | inactive | inactive | inactive |
| CCOc1ccc(Nc2nc(-c3c(C)nc4ccccn34)cs2)cc1 | 0.0037 µM (active) | inactive | inactive |
| COc1ccc(-c2oc3c(CC=C(C)C)c(OC4O[C@H](CO)[C@@H](O)[C@H](O)[C@@H]4O)cc(O)c3c(=O)c2OC2O[C@@H](C)[C@H](O)[C@@H](O)[C@@H]2O)cc1 (some centres undefined) | 23.5 µM (active) | 23.5 µM (active) | 16.6 µM (active) |
| O=C(O)c1ccccc1C(=O)Nc1ccc(-c2ccccc2)cc1 | inactive | inactive | inactive |
| C[C@]12CCC3c4ccc(O)cc4CCC3C1CCC2=O (some centres undefined) | inactive | 26.4 µM (active) | 20.9 µM (active) |
| CCOC1OC(=O)C[C@H]1NC(=O)[C@@H]1CCCN1C(=O)[C@@H](NC(=O)c1ccc(N)c(Cl)c1)C(C)(C)C (some centres undefined) | inactive | inactive | inactive |
| CC(C)(Cc1ccc2ccccc2c1)NC[C@@H](O)COc1cccc(Cl)c1C#N | inactive | inactive | inactive |
| CC[C@@]1(O)C[C@H](O[C@H]2C[C@H](N(C)C)[C@H](O[C@H]3C[C@H](O)[C@H](O[C@H]4CCC(=O)[C@H](C)O4)[C@H](C)O3)[C@H](C)O2)c2c(cc3c(c2O)C(=O)c2c(O)cccc2C3=O)[C@@H]1C(=O)OC | 4.18 µM (active) | 0.166 µM (active) | 0.132 µM (active) |
| COc1ccc(-c2cc(=O)c3c(O)cc(O)cc3o2)cc1O | inactive | 26.4 µM (active) | inactive |
| CC(C)C(=O)Oc1ccc(CO)cc1[C@H](CCN(C(C)C)C(C)C)c1ccccc1 | inactive | inactive | inactive |
| Clc1ccc(C(c2ccc(Cl)cc2)n2cc[n+](CC(OCc3ccc(Cl)cc3Cl)c3ccc(Cl)cc3Cl)c2)cc1 (centres undefined) | 18.7 µM (active) | 9.35 µM (active) | 11.8 µM (active) |
| CC(C)(C)NC(=O)Nc1cccc(Nc2ncc(F)c(NC(C)(C)CO)n2)c1 | 16.6 µM (active) |  | inactive |
| CC1(C)O[C@H]2C[C@@H]3[C@H]4CCC5=CC(=O)C=C[C@]5(C)[C@@]4(F)[C@@H](O)C[C@]3(C)[C@]2(C(=O)CO)O1 | inactive | 0.0083 µM (active) | inactive |
